Outcome and AC50 data for nine compounds are collected here from PubChem BioAssay (EPA / NIEHS).

A short description of test [1]: ATG_TCF_b_cat_CIS: Attagene CIS-FACTORIAL HepG2 Assay for human T-Cell-Factor with beta-catenin (TCF/b-cat) (AID 2282965). The settings on record: HepG2 TCF/beta-catenin cis-reporter transcription, actives raise or lower the signal. The essentials:
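HepG2 cells transiently transfected with multiple cis-promoter-regulated reporter transcription units, so endogenous transcription factor activity is measured. Reporter mRNA read 24 hours after dosing by RT-PCR, fluorescent labelling and capillary electrophoresis; bidirectional fitting against DMSO.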

Test [2] in a line: ATG_TAL_CIS: Attagene CIS-FACTORIAL HepG2 Assay for human TAL Basal Promoter (AID 2282966).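 Further: background control endpoint measuring basal TAL promoter reporter mRNA not a specific factor.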 The settings on record: HepG2 Attagene cis-factorial TAL promoter reporter; actives raise or lower the signal. The essentials: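 RT-PCR plus capillary electrophoresis quantifies reporter mRNA induction in transiently transfected HepG2 cells after 24 h chemical treatment. DMSO serves as negative control and baseline for bidirectional fitting.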

Test [3] in a line: ATG_TGFb_CIS: Attagene CIS-FACTORIAL HepG2 Assay for human Transforming Growth Factor (TGF) (AID 2282967). The settings on record: HepG2 Attagene CIS TGFb reporter, mRNA transcription; actives raise or lower the signal. In short, it runs like this: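 Transient MRTU transfection of HepG2 (FuGene 6). Dose 24 h. TriZol RNA, oligo(dT) RT, PCR, 6-FAM primer extension, HpaI cut, CE. Bidirectional fit, DMSO = baseline.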

Test [4] can be described thus: ATG_VDRE_CIS: Attagene CIS-FACTORIAL HepG2 Assay for human Vitamin D Receptor Element (VDRE) (AID 2282968). The conditions noted are these: HepG2 VDRE cis-reporter transcription, actives raise or lower the signal. The essentials: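 RT-PCR/CE readout of reporter mRNA; HepG2, transient transfection, 24 h dosing; DMSO baseline; bidirectional analysis.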
Test [5] addresses Estrogen receptor (Homo sapiens) (UniProt P03372). Kind of test: ATG_ERa_TRANS: Attagene TRANS-FACTORIAL HepG2 Assay for human Estrogen Receptor alpha (ERa) (AID 2282970; active means hit-call score of the fitted dose curve at least 0.9, where 1 is the maximum). The settings on record: HepG2 Attagene TRANS ERa GAL4 reporter, mRNA. The essentials:
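Cells: HepG2, transiently transfected. Construct: GAL4-UAS reporter units regulated by exogenous NR-Gal4 chimeras. Time: 24 h. Detection: reporter mRNA by RT-PCR, capillary electrophoresis, fluorescence. Baseline: DMSO, upward fitting.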

A short description of test [6]: ATG_M_19_TRANS: Attagene TRANS-FACTORIAL HepG2 Assay for M19 Transcription Factor (Internal Marker) (AID 2282974; active means hit-call score of the fitted dose curve at least 0.9, where 1 is the maximum). The settings on record: HepG2 Attagene TRANS-FACTORIAL M19 internal marker reporter. In short, it runs like this: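 Multiplexed TRANS format: HepG2 liver cells bearing transient GAL4-UAS reporter units, chemical treatment 24 h, reporter transcripts quantified by RT-PCR plus capillary electrophoresis. DMSO defines baseline.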

For test [7], the target named is Glucocorticoid receptor (Homo sapiens) (UniProt P04150). The test can be described thus: ATG_GR_TRANS: Attagene TRANS-FACTORIAL HepG2 Assay for human Glucocorticoid Receptor (GR) (AID 2282978; active means hit-call score of the fitted dose curve at least 0.9, where 1 is the maximum;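 further: activators score as hits since higher reporter transcript over DMSO is fitted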). The settings on record: HepG2 Attagene TRANS GR reporter, mRNA transcription. In short, it runs like this:
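Transiently transfected HepG2 cells express chimeric NR-GAL4 proteins acting on GAL4-UAS reporter units. Compounds are applied for 24 h. mRNA induction over DMSO is measured by capillary electrophoresis.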

In test [8] the target is Oxysterols receptor LXR-alpha (Homo sapiens) (UniProt Q13133). Kind of test: ATG_LXRa_TRANS: Attagene TRANS-FACTORIAL HepG2 Assay for human Liver X Receptor alpha (LXRa) (AID 2282980; active means hit-call score of the fitted dose curve at least 0.9, where 1 is the maximum). The settings on record: HepG2 Attagene TRANS reporter, LXRa transactivation. In short, it runs like this: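 Chemical-induced reporter mRNA measured by RT-PCR with fluorescent labelling and capillary electrophoresis after 24 h dosing of transiently transfected HepG2 cells expressing exogenous NR-Gal4 chimeras; increases scored against DMSO baseline.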

In test [9] the target is Hepatocyte nuclear factor 4-alpha (Homo sapiens) (UniProt P41235). The test can be described thus: ATG_HNF4a_TRANS: Attagene TRANS-FACTORIAL HepG2 Assay for human Hepatocyte Nuclear Factor 4 alpha (HNF4a) (AID 2282982; active means hit-call score of the fitted dose curve at least 0.9, where 1 is the maximum). The conditions noted are these: HepG2 HNF4a transactivation reporter, mRNA readout. The essentials: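 Cells used were human HepG2, transiently carrying GAL4-UAS reporter units read out against exogenous NR-GAL4 chimeras. Reporter transcript levels after 24 h dosing were quantified by fluorescent RT-PCR and capillary electrophoresis.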

The nature of test [10]: ATG_M_06_TRANS: Attagene TRANS-FACTORIAL HepG2 Assay for M06 Transcription Factor (Internal Marker) (AID 2282983; active means hit-call score of the fitted dose curve at least 0.9, where 1 is the maximum). The conditions noted are these: HepG2 Attagene TRANS M06 internal marker reporter. In short, it runs like this:
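Cells: HepG2, transient multi-reporter transfection. Exposure: 24 h. Detection: RT-PCR, 6-FAM labelling, HpaI digestion (2 h, 37 °C), capillary electrophoresis. Baseline: DMSO.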

Test [11] can be described thus: ATG_M_32_TRANS: Attagene TRANS-FACTORIAL HepG2 Assay for M32 Transcription Factor (Internal Marker) (AID 2282984; active means hit-call score of the fitted dose curve at least 0.9, where 1 is the maximum;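 further: transcript level of a background control reporter unit measured by RT-PCR and capillary electrophoresis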). The conditions noted are these: HepG2 Attagene TRANS M32 internal marker reporter. The essentials:
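Human hepatoma HepG2, transient MRTU transfection, 24 h treatment. RNA → RT-PCR → fluorescent primer extension → HpaI digest (2 h, 37 C) → CE. Positive-direction fit vs DMSO.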

For test [12], the target named is Nuclear receptor subfamily 4 group A member 2 (Homo sapiens) (UniProt P43354). Kind of test: ATG_NURR1_TRANS: Attagene TRANS-FACTORIAL HepG2 Assay for human Nuclear Receptor Related Protein 1 (NURR1) (AID 2282985; active means hit-call score of the fitted dose curve at least 0.9, where 1 is the maximum). The conditions noted are these: HepG2 Attagene TRANS reporter, mRNA readout. The essentials:
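After 24 h chemical dosing, total RNA from transiently transfected HepG2 cells was reverse-transcribed and reporter cDNA PCR-amplified, FAM-labelled and analysed by capillary electrophoresis. Activity fitted in positive direction, DMSO as negative control.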

In test [13] the target is Transcriptional activator Myb (Homo sapiens) (UniProt P10242). The test can be described thus: ATG_Myb_CIS: Attagene CIS-FACTORIAL HepG2 Assay for human Myeloblastosis (Myb) Proto-Oncogene Transcription Factor (AID 2282986). The settings on record: HepG2 Attagene CIS-FACTORIAL Myb reporter transcription; actives raise or lower the signal. In short, it runs like this: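 Using HepG2 liver cells bearing transiently transfected cis-promoter reporter constructs, the assay measures induction or loss of reporter mRNA after 24 hours of dosing. Detection used fluorescently labeled RT-PCR products separated by capillary electrophoresis.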

Test [14] addresses X-box-binding protein 1 (Homo sapiens) (UniProt P17861). Kind of test: ATG_Xbp1_CIS: Attagene CIS-FACTORIAL HepG2 Assay for human X-box Binding Protein 1 (XBP1) (AID 2282972). The conditions noted are these: HepG2 XBP1 cis-element reporter, Attagene multiplex; actives raise or lower the signal. The essentials: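 Fluorescence-labelled cDNA fragments from reporter transcripts, separated by capillary electrophoresis, give the signal. Source: HepG2 cells transfected with promoter-driven reporter units, harvested 24 h post-dose. DMSO served as reference for bidirectional curve fitting.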

Test [15] can be described thus: ATG_GAL4_TRANS: Attagene TRANS-FACTORIAL HepG2 Assay for GAL4 (Internal Marker) (AID 2282976; active means hit-call score of the fitted dose curve at least 0.9, where 1 is the maximum). The settings on record: HepG2 Attagene TRANS GAL4 internal marker reporter. In short, it runs like this: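 In transfected human HepG2 liver cells dosed 24 h, GAL4 reporter mRNA serves as a baseline marker. Detection by RT-PCR with fluorescent capillary electrophoresis, activity fitted upward relative to DMSO.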

The target in test [16] is Bile acid receptor (Homo sapiens) (UniProt Q96RI1). Kind of test: ATG_FXR_TRANS: Attagene TRANS-FACTORIAL HepG2 Assay for Farnesoid X Receptor (FXR) (AID 2282979; active means hit-call score of the fitted dose curve at least 0.9, where 1 is the maximum;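 further: hits raise reporter mRNA above DMSO so AC50 marks FXR activation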). The conditions noted are these: HepG2 Attagene TRANS FXR-GAL4 reporter transcription. In short, it runs like this:
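Reporter transcripts from transfected HepG2 cells were measured 24 h after dosing, using RT-PCR with capillary electrophoresis of 6-FAM-labelled fragments. The read-out reflects activity of exogenous FXR-Gal4 chimera on GAL4-UAS units, with induction relative to DMSO.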

The target in test [17] is Oxysterols receptor LXR-beta (Homo sapiens) (UniProt P55055). The test can be described thus: ATG_LXRb_TRANS: Attagene TRANS-FACTORIAL HepG2 Assay for human Liver X Receptor beta (LXRb) (AID 2282981; active means hit-call score of the fitted dose curve at least 0.9, where 1 is the maximum). The settings on record: HepG2 Attagene TRANS GAL4-LXRb reporter, mRNA. The essentials: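 In this TRANS format, exogenous chimeric NR-Gal4 protein activity, not endogenous factors, drives reporter expression in transfected human HepG2 cells. Exposure lasted 24 h; reporter mRNA was read by fluorescent capillary electrophoresis.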

Results filed as inconclusive are left out. Active and inactive are the calls of the source. How the source made its calls, unless noted: active means hit-call score of the fitted dose curve at least 0.9, where 1 is the maximum; inactive means score below 0.9.

Chain of Glucocorticoid receptor (Homo sapiens) (P04150 whole entry, looked up, the tested form may be a part): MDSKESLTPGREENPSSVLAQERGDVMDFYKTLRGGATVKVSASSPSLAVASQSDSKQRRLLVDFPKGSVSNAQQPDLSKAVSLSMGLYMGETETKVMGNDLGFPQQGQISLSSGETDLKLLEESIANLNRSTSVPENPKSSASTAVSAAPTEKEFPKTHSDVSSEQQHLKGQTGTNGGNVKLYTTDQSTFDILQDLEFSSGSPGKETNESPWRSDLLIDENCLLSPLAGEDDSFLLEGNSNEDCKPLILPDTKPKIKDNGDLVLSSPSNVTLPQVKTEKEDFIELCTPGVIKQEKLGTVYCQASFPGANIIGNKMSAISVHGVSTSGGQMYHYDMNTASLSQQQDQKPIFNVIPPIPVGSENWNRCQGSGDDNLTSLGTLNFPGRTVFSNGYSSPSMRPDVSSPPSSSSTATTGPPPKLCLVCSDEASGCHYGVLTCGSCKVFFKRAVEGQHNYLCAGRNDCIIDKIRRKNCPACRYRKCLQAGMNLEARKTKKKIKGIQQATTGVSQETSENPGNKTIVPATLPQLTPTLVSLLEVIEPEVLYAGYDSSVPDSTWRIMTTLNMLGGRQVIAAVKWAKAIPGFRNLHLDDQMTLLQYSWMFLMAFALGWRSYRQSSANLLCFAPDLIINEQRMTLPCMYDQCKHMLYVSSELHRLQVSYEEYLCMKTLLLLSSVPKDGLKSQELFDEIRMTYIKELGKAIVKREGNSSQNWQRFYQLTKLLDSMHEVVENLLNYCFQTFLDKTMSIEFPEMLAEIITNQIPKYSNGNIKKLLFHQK
Chain of Oxysterols receptor LXR-alpha (Homo sapiens) (Q13133 whole entry, looked up, the tested form may be a part): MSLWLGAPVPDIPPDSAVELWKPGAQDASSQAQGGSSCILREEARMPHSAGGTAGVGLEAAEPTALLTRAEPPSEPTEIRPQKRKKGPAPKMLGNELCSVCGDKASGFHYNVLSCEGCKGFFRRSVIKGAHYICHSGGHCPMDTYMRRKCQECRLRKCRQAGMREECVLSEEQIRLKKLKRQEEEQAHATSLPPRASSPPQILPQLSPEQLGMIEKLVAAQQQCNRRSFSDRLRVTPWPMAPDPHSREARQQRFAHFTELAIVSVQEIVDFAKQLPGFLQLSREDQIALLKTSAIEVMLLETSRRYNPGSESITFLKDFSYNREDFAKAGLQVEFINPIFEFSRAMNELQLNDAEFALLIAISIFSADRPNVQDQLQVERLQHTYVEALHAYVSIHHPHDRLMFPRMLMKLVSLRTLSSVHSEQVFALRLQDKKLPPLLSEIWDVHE
Chain of Nuclear receptor subfamily 4 group A member 2 (Homo sapiens) (P43354 whole entry, looked up): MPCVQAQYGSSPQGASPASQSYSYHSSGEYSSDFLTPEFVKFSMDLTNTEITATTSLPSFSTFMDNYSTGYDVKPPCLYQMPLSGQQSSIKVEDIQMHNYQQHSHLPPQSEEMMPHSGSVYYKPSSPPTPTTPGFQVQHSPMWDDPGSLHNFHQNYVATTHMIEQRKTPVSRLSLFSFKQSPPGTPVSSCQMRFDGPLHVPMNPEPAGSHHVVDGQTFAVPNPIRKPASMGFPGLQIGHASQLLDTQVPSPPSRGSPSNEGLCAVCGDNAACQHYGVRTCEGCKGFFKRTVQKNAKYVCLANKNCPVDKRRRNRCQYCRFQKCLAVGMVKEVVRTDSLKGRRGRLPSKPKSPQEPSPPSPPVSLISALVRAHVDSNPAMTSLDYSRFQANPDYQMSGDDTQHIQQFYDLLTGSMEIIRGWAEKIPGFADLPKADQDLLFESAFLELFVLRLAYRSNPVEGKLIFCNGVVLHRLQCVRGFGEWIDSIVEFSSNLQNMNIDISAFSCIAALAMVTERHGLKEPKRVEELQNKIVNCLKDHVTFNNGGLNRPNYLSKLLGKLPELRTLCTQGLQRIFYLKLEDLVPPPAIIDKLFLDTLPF
Chain of Hepatocyte nuclear factor 4-alpha (Homo sapiens) (P41235 whole entry, looked up, the tested form may be a part): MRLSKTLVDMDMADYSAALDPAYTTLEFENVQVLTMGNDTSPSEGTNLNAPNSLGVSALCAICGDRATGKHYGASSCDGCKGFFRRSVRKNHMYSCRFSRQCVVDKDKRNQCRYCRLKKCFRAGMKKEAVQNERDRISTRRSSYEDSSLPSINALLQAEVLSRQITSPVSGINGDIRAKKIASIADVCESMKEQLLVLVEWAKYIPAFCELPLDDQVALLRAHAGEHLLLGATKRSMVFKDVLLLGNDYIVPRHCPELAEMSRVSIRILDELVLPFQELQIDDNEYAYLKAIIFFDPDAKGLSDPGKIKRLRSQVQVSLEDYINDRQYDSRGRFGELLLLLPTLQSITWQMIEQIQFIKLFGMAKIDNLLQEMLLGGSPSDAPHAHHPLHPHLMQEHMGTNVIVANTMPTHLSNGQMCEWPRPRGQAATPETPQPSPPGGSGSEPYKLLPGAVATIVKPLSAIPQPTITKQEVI
Chain of Transcriptional activator Myb (Homo sapiens) (P10242 whole entry, looked up): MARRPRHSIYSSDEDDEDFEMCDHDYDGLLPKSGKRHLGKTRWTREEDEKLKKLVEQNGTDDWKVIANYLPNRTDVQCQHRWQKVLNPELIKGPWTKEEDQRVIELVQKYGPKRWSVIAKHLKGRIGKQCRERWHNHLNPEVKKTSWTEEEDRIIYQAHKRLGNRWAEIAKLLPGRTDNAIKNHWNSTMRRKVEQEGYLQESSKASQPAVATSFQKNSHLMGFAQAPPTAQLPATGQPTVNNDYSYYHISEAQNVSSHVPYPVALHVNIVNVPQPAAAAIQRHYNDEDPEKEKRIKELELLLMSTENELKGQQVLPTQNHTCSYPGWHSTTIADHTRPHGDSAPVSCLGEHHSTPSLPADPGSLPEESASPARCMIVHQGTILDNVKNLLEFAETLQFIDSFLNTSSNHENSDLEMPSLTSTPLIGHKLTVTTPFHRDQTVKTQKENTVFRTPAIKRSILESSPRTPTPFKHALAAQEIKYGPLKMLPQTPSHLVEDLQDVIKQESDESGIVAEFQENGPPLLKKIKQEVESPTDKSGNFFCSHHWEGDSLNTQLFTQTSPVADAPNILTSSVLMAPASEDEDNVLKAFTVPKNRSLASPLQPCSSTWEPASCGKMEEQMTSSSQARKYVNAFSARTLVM
Chain of X-box-binding protein 1 (Homo sapiens) (P17861 whole entry, looked up, the tested form may be a part): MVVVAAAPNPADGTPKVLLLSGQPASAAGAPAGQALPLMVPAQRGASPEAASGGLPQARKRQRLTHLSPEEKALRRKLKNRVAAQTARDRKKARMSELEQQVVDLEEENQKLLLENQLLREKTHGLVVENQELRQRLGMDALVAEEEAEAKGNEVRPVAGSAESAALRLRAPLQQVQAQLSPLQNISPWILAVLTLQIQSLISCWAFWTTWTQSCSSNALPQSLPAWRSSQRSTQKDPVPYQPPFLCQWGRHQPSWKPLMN
Chain of Estrogen receptor (Homo sapiens) (P03372 whole entry, looked up, the tested form may be a part): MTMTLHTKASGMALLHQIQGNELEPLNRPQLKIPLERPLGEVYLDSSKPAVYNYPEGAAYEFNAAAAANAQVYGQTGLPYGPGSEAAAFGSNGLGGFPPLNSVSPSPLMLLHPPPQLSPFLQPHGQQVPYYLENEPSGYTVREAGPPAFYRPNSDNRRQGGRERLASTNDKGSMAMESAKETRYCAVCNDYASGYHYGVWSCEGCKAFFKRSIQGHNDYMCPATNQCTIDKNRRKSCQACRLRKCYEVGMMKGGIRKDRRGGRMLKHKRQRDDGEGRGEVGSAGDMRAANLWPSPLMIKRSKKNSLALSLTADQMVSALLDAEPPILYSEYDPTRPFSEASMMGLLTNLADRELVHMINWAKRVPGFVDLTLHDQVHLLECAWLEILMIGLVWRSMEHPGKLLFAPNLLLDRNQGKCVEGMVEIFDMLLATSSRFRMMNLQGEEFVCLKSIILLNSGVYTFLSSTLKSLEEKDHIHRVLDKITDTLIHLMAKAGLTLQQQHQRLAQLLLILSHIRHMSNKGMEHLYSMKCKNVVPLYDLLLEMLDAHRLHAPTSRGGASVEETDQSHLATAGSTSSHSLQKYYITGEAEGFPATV
Chain of Oxysterols receptor LXR-beta (Homo sapiens) (P55055 whole entry, looked up, the tested form may be a part): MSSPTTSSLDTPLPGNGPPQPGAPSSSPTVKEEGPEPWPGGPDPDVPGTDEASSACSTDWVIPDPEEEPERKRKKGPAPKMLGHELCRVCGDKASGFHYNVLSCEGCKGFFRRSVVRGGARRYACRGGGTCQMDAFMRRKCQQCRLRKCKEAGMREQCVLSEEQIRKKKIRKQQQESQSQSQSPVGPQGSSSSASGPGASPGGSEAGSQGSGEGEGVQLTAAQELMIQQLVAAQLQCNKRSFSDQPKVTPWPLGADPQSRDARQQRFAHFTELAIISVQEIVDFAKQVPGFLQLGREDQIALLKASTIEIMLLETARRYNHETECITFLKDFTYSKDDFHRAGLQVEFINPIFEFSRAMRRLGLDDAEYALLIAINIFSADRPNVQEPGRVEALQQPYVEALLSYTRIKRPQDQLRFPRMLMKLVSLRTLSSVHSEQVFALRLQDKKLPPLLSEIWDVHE
Chain of Bile acid receptor (Homo sapiens) (Q96RI1 whole entry, looked up, the tested form may be a part): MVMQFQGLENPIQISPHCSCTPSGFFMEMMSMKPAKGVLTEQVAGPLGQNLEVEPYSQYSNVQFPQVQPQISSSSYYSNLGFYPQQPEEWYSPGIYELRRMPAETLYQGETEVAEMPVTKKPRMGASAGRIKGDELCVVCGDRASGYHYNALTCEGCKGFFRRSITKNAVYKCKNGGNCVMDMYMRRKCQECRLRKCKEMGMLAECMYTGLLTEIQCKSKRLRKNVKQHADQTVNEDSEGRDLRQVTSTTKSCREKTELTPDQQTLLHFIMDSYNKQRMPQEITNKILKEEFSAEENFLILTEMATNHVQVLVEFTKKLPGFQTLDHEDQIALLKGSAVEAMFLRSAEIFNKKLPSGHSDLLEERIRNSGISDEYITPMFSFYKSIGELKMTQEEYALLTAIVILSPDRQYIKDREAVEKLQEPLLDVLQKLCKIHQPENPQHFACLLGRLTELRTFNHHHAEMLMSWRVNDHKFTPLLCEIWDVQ

In the case of `CC(CCO)CC(C)(C)C` (stereo unspecified), the compound was called inactive in test [1], in [2], in test [3], in test [4], in [5] and in test [6]. The call in [7], in [8], in [9], in [10], in test [11] and in test [12] was inactive. Besides, the compound was called inactive in [13].
As to `CCc1cccc(O)c1`, the compound was classed as inactive in test [1], in [2], in test [3], in test [5], in test [14] and in test [15]. Moreover, the compound was classed as inactive in test [16], in [8], in test [9], in test [10], in test [11] and in test [13]. In [4], the AC50 is 49.3 µM (active).
`CCCCOCCOCCO`: the outcome in [1], in [2], in [3], in test [4], in [5] and in test [14] was inactive. Also, the result in test [6], in [15], in test [7], in [10], in [11] and in test [12] was inactive. The result in [13] was inactive.
In the case of `FC(F)(F)c1ccc(Cl)c(Cl)c1`, the compound was called inactive in test [1], in test [2], in test [3], in [4], in test [5] and in [14]. Further, the call in test [6], in test [8], in test [9] and in [13] was inactive.
Take `c1ccc(Sc2ccccc2)cc1`: the outcome in test [1], in [2], in test [3], in test [4], in [14] and in test [6] was inactive. Also, the compound was classed as inactive in test [15], in [10] and in [13]. The AC50 in test [5] is 38.3 µM (active).
As for `CCCc1ccc(N)cc1`, the call in test [1], in [2], in [3], in [4], in test [5] and in [14] was inactive. Moreover, the result in [6], in test [15] and in test [13] was inactive.
In the case of `CCCCC/C=C\C=C\C(=O)OCC`, the outcome in [1], in [2], in test [4], in test [5], in [9] and in test [10] was inactive. Besides, in [11], the compound was called inactive. Moreover, the AC50 in test [3] was 74.2 µM (active); in test [13] it was 103 µM (active).
As for `CN(C)C(=O)Nc1ccccc1`, the result in test [1], in test [2], in [3], in test [4], in test [5] and in test [14] was inactive. In addition, the outcome in test [6], in test [17], in test [9], in [12] and in test [13] was inactive.
In the case of `CCCCCCCCCCCCCCCCCC(=O)OCCCCCCCCCCCCCC(C)C`, the outcome in [1], in test [2], in test [3], in [4], in test [5] and in [14] was inactive. For the same compound, the outcome in test [15], in test [7], in test [8], in test [17], in test [9] and in test [10] was inactive. Further, the result in test [13] was inactive.
